Sampled rows, rich in hits. Any-hit rate of the full collection: about 19%.
DT40 TDP1 CPT: growth inhibition of DT40 Tdp1-/-;hTDP1 cells with camptothecin (screen for TDP1 inhibitors) | Potency, µM (doses to about 46.2 µM), without a hit: top-dose activity change, negative = growth inhibition, hits mostly inhibitors | 420,000 compounds, 12% hits | chicken DT40 Tdp1-/-;hTDP1 cells + 20 nM CPT, ATP luminescence, 48 h; note: potency is the fitted concentration of half-maximal effect; nearly all actives have a fitted effect of over 55% in size
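Chicken DT40 Tdp1-/- cells stably complemented with human TDP1 were seeded at 400 cells/well in medium containing 20 nM camptothecin, exposed to pin-transferred compounds, and grown at 37 °C for at least 48 hr. Viability was read as ATP luminescence.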
ELG1 DNA repair: blocks ELG1-dependent DNA repair in HEK293T cells; 330,000 compounds, 2.3% hits; HEK293T ELG1-luciferase reporter, luminescence, 16 h; DNA damage induced by 5-fluorouridine; Potency, µM (doses to about 46.1 µM), inactives show top-dose activity change, negative = inhibition, usual class: inhibitors; note: potency is the fitted concentration of half-maximal effect; nearly all actives have a fitted effect of over 55% in size
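DMSO vehicle served as the neutral condition. Each well held 2,000 cells given 5-fluorouridine plus compound; after 16 hr at 37 °C/5% CO2, ONE-Glo was added and luciferase measured 30 min later.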
HT1080 IDH1KD tx: HT-1080 IDH1 knockdown cell toxicity (counter line). HT-1080 IDH1 knockdown viability, ATP luminescence, 48 h. Potency, µM (series often up to 46.1 µM), for inactives: top-dose activity, negative = toxicity, usual class: cytotoxic. 360,000 compounds, 2% hits;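 note: potency is the fitted concentration of half-maximal effect; 0% = DMSO wells and -100% = cell-free medium wells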
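Luminescent ATP read-out (CellTiter-Glo, 10 min at room temperature) after 48 h compound exposure at 37 °C gave viability of IDH1-knockdown HT-1080 cells. Activity was normalised to DMSO and cell-free wells, then fitted as concentration-response curves.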
TDP1 cell noCPT: qHTS for Inhibitors of human tyrosyl-DNA phosphodiesterase 1 (TDP1): qHTS in cells in absence of CPT; DT40 Tdp1-/- hTDP1 cells, no CPT, ATP luminescence, 48 h; Potency, µM (series often up to 46.2 µM), without a hit: at the highest dose activity change, negative = growth inhibition, usual class: inhibitors; 420,000 compounds, 15% hits; note: potency is the fitted concentration of half-maximal effect; nearly all actives have a fitted effect of over 55% in size
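Stably hTDP1-transfected Tdp1-null chicken DT40 cells were treated with library compounds minus camptothecin and grown for at least 48 hr at 37 °C, after which cellular ATP was quantified by luminescence.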
HT1080NT lethal: kills 2HG-producing HT-1080-NT fibrosarcoma cells; Potency, µM (titrated, usually from 46.1 µM), inactives show top-dose activity, negative = less viability, usual class: cytotoxic; HT-1080-NT fibrosarcoma viability, CellTiter-Glo ATP luminescence, 48 h; 360,000 compounds, 1.6% hits; AID 686970;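 note: NT is the 2HG producing partner of a matched IDH1 knockdown line; potency is the fitted concentration of half-maximal effect; 0% = DMSO-treated cells and -100% = media-only wells without cells; nearly all actives have a fitted effect of over 55% in size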
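A 48-hour cytotoxicity screen used HT-1080-NT cells plated 2 hours before compound delivery. ATP-based CellTiter-Glo luminescence measured viability, normalized to DMSO and no-cell controls.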
IL-1B inflam inh: inflammasome signaling inhibition, IL-1 beta readout. THP-1 LPS/ATP IL-1B secretion, AlphaLISA, 16 h; stronger effect = lower value. activity change, % at 57.5 µM. 360,000 compounds, 4.7% hits. AID 743279; in the data active = activity change below about -50%; inconclusive = mostly about -30% to -49%
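Secreted IL-1B measured by AlphaLISA bead assay after 16 h compound exposure of THP-1 cells; compounds (final up to 57.5 uM) added 1 h before LPS (250 ng/mL) and ATP (1.25 mM) stimulation; lower signal means less secretion.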
Active calls of the source: *; u = inconclusive; x = not tested or not shown. Unless noted, calls come from the whole dose curve; as a rule, active = well fitted curve in the direction sought with a large enough effect; inconclusive = small, poorly fitted or top-dose-only effect, or another doubt; inactive = no such curve, though single readings can be large; an effect the other way counts as inactive or inconclusive. Unless noted, % is set by controls: 0 for no effect and ±100 for the full control effect.

SMILES	DT40 TDP1 CPT	ELG1 DNA repair	HT1080 IDH1KD tx	TDP1 cell noCPT	HT1080NT lethal	IL-1B inflam inh
COc1ccc(C(=O)Nc2ccc(OCc3cc(=O)n4ccccc4n3)cc2)cc1	1.9%	x	x	-24.8%	x	x
Cc1sc2ncn(CC(=O)N3CCN(c4ccccn4)CC3)c(=O)c2c1S(=O)(=O)N1CCC(C)CC1	4.4%	u	10.0%	-19.5%	0.6%	11.7
O=C(NCc1ccccc1)C(C1CC1)n1c(-c2cccs2)nc2ccccc21 (configuration not stated)	10.3µM*	x	10.5%	9.2µM*	8.4%	10.1
O=C(NC(=S)Nc1cccc(S(=O)(=O)NC2=NCCC2)c1)c1cc(-c2ccco2)nc2ccccc12	4.61µM*	u	1.64µM*	3.66µM*	9.2µM*	45.9
CCCn1c(SCc2nc3ccccc3s2)n[nH]c1=O	12.0%	u	3.2%	8.3%	-4.0%	101.9
COc1ccccc1N=Cc1nc(-c2ccccc2)oc1OC(C)=O	u	-2.9%	-4.5%	u	-15.0%	37.0
CCCC(=O)NCc1cc(-c2nn(C)c(=O)c3ccccc23)ccc1C	-27.7%	u	7.2%	-11.9%	14.3%	-3.4
C=CCCC(=O)N1C[C@H]2CON(C)[C@H]2C[C@H]1c1cccc(N2CCOCC2)c1	0.4%	x	1.6%	-3.4%	11.7%	-2.2
O=C(COC(=O)c1ccc(O)cc1O)c1ccc(Cl)cc1	-20.3%	u	-2.8%	-17.1%	-12.5%	2.5
COc1ccc2cc(C(=O)/C=C/c3cc(OC)c(O)c(OC)c3)ccc2c1	10.3µM*	-13.0%	16.4µM*	9.2µM*	20.6µM*	-98.3*
COc1ccc(C(N)c2csc(Nc3cc(Oc4ccccc4)ncn3)n2)cc1 (configuration not stated)	23.1µM*	x	u	23.1µM*	u	-84.9*
COc1ccc2c(CNCc3cccs3)c(C(=O)O)n(Cc3ccccc3C)c2c1	u	x	x	2.91µM*	x	x
CC1(C(=O)Nc2ccccc2)Cc2c(-c3ccc4c(c3)OCO4)ccnc2O1 (configuration not stated)	u	x	u	-13.4%	u	-26.2
Cc1ccc(C(=O)C[n+]2cccc3ccccc32)cc1	u	8.1%	-7.2%	18.4µM*	-14.6%	-10.8
O=C(/C=C/c1ccco1)NC(=S)Nc1ccccc1	-28.5%	u	-17.7%	25.9µM*	-20.6%	-19.7
COc1ccc(NC2CCCN(C(=O)c3cccc(C)n3)C2)cc1OC (configuration not stated)	-16.9%	18.4%	1.0%	3.3%	2.9%	6.6
Cc1ccc(OCC(=O)Nc2ccncc2)c(C)c1	20.6µM*	u	-0.6%	8.2µM*	-1.1%	8.7
COc1cc(NC(=O)CCS(=O)(=O)c2ccc(Br)cc2)cc(OC)c1	-24.6%	x	x	u	x	x
COc1ccc(OC)c(NC(=O)N2CCC3(CC2)Oc2ccccc2C(=O)N3Cc2ccccc2F)c1	u	x	x	14.6µM*	x	x
CC(=O)NC(CC(=O)Nc1nc(-c2ccc(N(C)S(C)(=O)=O)cc2)cs1)c1ccccc1 (configuration not stated)	20.6µM*	u	-23.9%	16.4µM*	-19.0%	u
CCOC(=O)[C@]12CCC=C1N(Cc1cccc3ccccc13)C(=O)[C@H](CC(=O)N1CCCC1)C2	18.4µM*	x	-0.3%	23.1µM*	2.5%	0.0
Oc1ccc(/C=N/N2CCN(C3c4ccccc4-c4ccccc43)CC2)cc1	-11.3%	0.1%	-8.2%	-19.4%	-10.2%	-64.1*
Cc1nnc(SCC(=O)N/N=C/c2cn(-c3ccccc3)nc2-c2ccccc2)n1-c1ccccc1	u	u	u	u	u	-78.4*
N#C/C(=C\c1cccn1-c1ccccc1)C(=O)NC1CCCCC1	u	u	13.1%	u	5.8%	1.3
Cc1ccn(-c2ccc(NC(=O)c3cccs3)cc2)n1	u	u	u	11.6µM*	u	-5.3
SMILES	DT40 TDP1 CPT	ELG1 DNA repair	HT1080 IDH1KD tx	TDP1 cell noCPT	HT1080NT lethal	IL-1B inflam inh
CCC1(CC)CNC(=O)NC1	19.3%	x	8.2%	-3.2%	5.1%	16.7
O=C(CN(Cc1ccc(F)cc1)C(=O)CCC(=O)Nc1ccccn1)NCCc1ccccc1	-16.2%	-14.9%	3.5%	-20.7%	22.7%	23.0
COc1ccc2c(CNCc3ccc(C)o3)c(C(=O)O)n(Cc3ccccc3C)c2c1	7.31µM*	x	x	3.26µM*	x	x
Cc1ccc(C)c(CN2CCC(CNC(=O)C(CC(C)C)N3Cc4ccccc4C3=O)CC2)c1 (configuration not stated)	u	x	x	11.6µM*	x	x
Cc1ccc(S(=O)(=O)CCSc2n[nH]c(=O)n2-c2ccccc2)cc1	0.6%	11.1%	-15.9%	u	u	u
CCOC(=O)c1ccc(NC(=O)NCc2ccccn2)cc1	8.2%	11.0%	-1.0%	9.1%	-0.3%	-22.9
Cc1ccc(C2=N/C(=C/N3CCOCC3)C(=O)O2)cc1	-14.2%	u	13.6%	-10.4%	0.6%	-27.2
O=C(Nc1ccon1)c1ccc(Br)s1	-6.3%	10.8%	-0.8%	-5.9%	-2.7%	-28.0
CC(=O)Nc1ccc(NC(=O)c2c(C)nn(Cc3ccccc3)c2Cl)cc1	13µM*	14.4%	21.7%	1.16µM*	3.9%	-6.1
CCCN1CCC(=O)N([C@H](CSc2ccccc2)Cc2ccccc2)CC1	11.2µM*	12.1%	-0.3%	11.2µM*	1.9%	-8.0
COc1cc(-c2nnc(-c3ccncc3)o2)ccc1OCc1ccccc1	u	u	-0.9%	9.2µM*	2.6%	0.3
CCc1c(C(C)S(=O)(=O)c2ccc(C)cc2)[nH]c(=O)n1-c1ccc(C)cc1 (configuration not stated)	u	-0.1%	-1.9%	29.1µM*	5.9%	-10.3
COc1ccc(Oc2ncc3nc(-c4cccs4)c(=O)n(CCC#N)c3n2)cc1	-32.6%	x	x	-29.7%	x	x
Cc1ccc(CNC(=O)CNS(=O)(=O)c2ccc3c(c2)C(C)(C)C(=O)N3C)cc1	17.3%	5.7%	2.6%	5.6%	-1.7%	u
COc1cc(OC)cc(C(=O)Nc2nc(CC(=O)NC(C)c3ccccc3)cs2)c1 (configuration not stated)	u	-25.1%	1.0%	-26.0%	-1.1%	-9.7
Cc1cccc(NC(=S)NC(=O)c2oc3ccccc3c2C)n1	u	u	11.3%	-41.1%	13.9%	20.7
